Out of some 2,400 compounds screened, about 220 (9.2%) were called active. What follows is part of a selection rich in actives, with near analogues and random picks from the rest. Unmarked numbers belong to inactive results.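 Rule for the calls: active = signal change above the mean of dofetilide-free buffer controls plus 3 SD, so a positive margin; inactive = the rest.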

The nature of the assay: thallium signal changes without hERG – cell-based, CHO-K1 parental line, FluxOR thallium flux, counter-screen for hERG block protection project, confirmation (AID 1839).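 Note: compounds applied alone with no dofetilide to cells lacking hERG.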 The following applies: CHO-K1 parental cells, FluxOR thallium flux fluorescence; at 10 µM.
For `CCOC(=O)c1c(NC(=O)/C=C/c2ccco2)sc(C)c1C`, the signal change vs control minus 3*SD hit threshold (margin above threshold, higher = more increase) was -32.2%.
The figure for `CC(=O)c1c(N)[nH]c(-c2ccccc2)nc1=S` is -6.7%.
Turning to `CC(C)Sc1nc2ccccc2n2cnnc12`, the signal change vs control minus 3*SD hit threshold (margin above threshold, higher = more increase) is -29.7%.
For `CC1Cc2ccccc2N1C(=S)NC(=O)c1ccc(Cl)cc1Cl` (configuration not stated), the signal change vs control minus 3*SD hit threshold (margin above threshold, higher = more increase) was 23.8% (active).
For `O=c1c2cc(Br)ccc2nc(-c2cccc(C(F)(F)F)c2)n1O`, the signal change vs control minus 3*SD hit threshold (margin above threshold, higher = more increase) is 69.7% (active).
The figure for `COC(=O)c1c(NS(=O)(=O)Cc2ccccc2)sc2c1CCCC2` is -1.7%; for `O=C(NC(=S)Nc1nc2ccccc2s1)c1ccco1` it is 9.2% (active).
Turning to `O=C(NC(=S)Nc1ccc(N2CCOCC2)c(Cl)c1)c1sc2ccccc2c1Cl`, the signal change vs control minus 3*SD hit threshold (margin above threshold, higher = more increase) was -3.9%.
`Cc1onc(-c2ccccc2)c1C(=O)NC(=S)Nc1sc2c(c1C#N)CCC(C)C2` (configuration not stated): the signal change vs control minus 3*SD hit threshold (margin above threshold, higher = more increase) is -18.7%.
As for `N#C/C(=N\Nc1ccccc1F)c1nc(-c2ccccc2)cs1`, the signal change vs control minus 3*SD hit threshold (margin above threshold, higher = more increase) is -39.4%.
For the compound `Cc1cc(C)c(NC(=O)C2CC3CCC2C3)c(C)c1` (configuration not stated), the signal change vs control minus 3*SD hit threshold (margin above threshold, higher = more increase) is -16.2%.
As for `CCc1nc2sc3c(c2c(=S)[nH]1)CC(C)(C)OC3`, the signal change vs control minus 3*SD hit threshold (margin above threshold, higher = more increase) was -18.6%.
Turning to `O=c1c2[nH]c3ccccc3c2nc2n1CCCS2`, the signal change vs control minus 3*SD hit threshold (margin above threshold, higher = more increase) is -3.7%.
For `Cc1ccc(/C(O)=C/C(=O)C(=O)NC23CC4CC(CC(C4)C2)C3)cc1`, the signal change vs control minus 3*SD hit threshold (margin above threshold, higher = more increase) is -22.7%.
The figure for `CCOc1cc(/C=C2/C(=O)ON=C2C)ccc1O` is -38.8%.
Regarding `O=c1c2ccc(Cl)cc2nc(-c2cccc(C(F)(F)F)c2)n1O`, the signal change vs control minus 3*SD hit threshold (margin above threshold, higher = more increase) is 66.5% (active).
In the case of `COc1ccccc1C(=O)NNC(=O)C(=O)Nc1ccc(C)cc1`, the signal change vs control minus 3*SD hit threshold (margin above threshold, higher = more increase) was 59.6% (active).
As for `O=S(=O)(NC(=S)NC1CCCCC1)c1ccc(Cl)cc1`, the signal change vs control minus 3*SD hit threshold (margin above threshold, higher = more increase) was -16.4%.
In the case of `CCCN1C(=O)/C(=C/c2ccc3c(c2)OCO3)NC1=S`, the signal change vs control minus 3*SD hit threshold (margin above threshold, higher = more increase) was -21.2%.
On to `COc1ccccc1C(=O)Nc1ccc(C(=O)N2CCCC2)cc1`, for which the signal change vs control minus 3*SD hit threshold (margin above threshold, higher = more increase) is -13%.
With `COC(=O)c1sccc1NC(=O)CSc1ccccc1NS(=O)(=O)c1cc(Cl)ccc1Cl`, the signal change vs control minus 3*SD hit threshold (margin above threshold, higher = more increase) was -29.7%.
For `COc1ccc(CCn2c(S)nc3ccccc3c2=O)cc1`, the signal change vs control minus 3*SD hit threshold (margin above threshold, higher = more increase) is -22.5%.
`O=c1c2ccccc2nc(-c2ccccc2)n1O`: the signal change vs control minus 3*SD hit threshold (margin above threshold, higher = more increase) was -24.1%.
For `O=C(Cc1ccccc1)Nn1c(-c2ccccc2)nc2ccccc2c1=O` the value was -21.4%.
With `CCCCCCC12CCC(C(=O)O)(CC1)CC2`, the signal change vs control minus 3*SD hit threshold (margin above threshold, higher = more increase) is -8.9%.
For the compound `O=C(NC(=S)Nc1ccccc1Br)c1ccco1`, the signal change vs control minus 3*SD hit threshold (margin above threshold, higher = more increase) is -14.3%.
The figure for `O=C(NC(=S)NCCc1ccccc1)c1cccc(Cl)c1` is -28.3%; for `CCNC(=S)N/N=C1\C(=O)c2cccc3cccc1c23` it is -16.8%.
`C/C(=N\NC(=O)c1cc2ccccc2cc1O)c1cc2ccccc2o1`: the signal change vs control minus 3*SD hit threshold (margin above threshold, higher = more increase) was 50.8% (active).
For `Oc1c(N=Nc2ccccn2)ccc2ccccc12`, the signal change vs control minus 3*SD hit threshold (margin above threshold, higher = more increase) is -28.3%.
Turning to `CCOc1ccc(N)c(SSc2cc(OCC)ccc2N)c1`, the signal change vs control minus 3*SD hit threshold (margin above threshold, higher = more increase) is -32.6%.
Consider `COc1cccc(NC(=O)c2nn(-c3ccc(OC)cc3OC)c(=O)c3ccccc23)c1`, for which the signal change vs control minus 3*SD hit threshold (margin above threshold, higher = more increase) is -26.1%.
For `CCCn1c(CC)nc([N+](=O)[O-])c1S(=O)(=O)c1ccccc1`, the signal change vs control minus 3*SD hit threshold (margin above threshold, higher = more increase) was -15.2%.
`COc1ccccc1-n1c(CCC(=O)O)ccc1-c1ccccc1`: the signal change vs control minus 3*SD hit threshold (margin above threshold, higher = more increase) is -17.9%.
For `COc1ccc(/C=N/NC(=O)C(=O)N2CCCC2)cc1` the value was -11.5%.
`Cc1ccc(N2CCN(C(=O)N3CCCC3)CC2)cc1C`: the signal change vs control minus 3*SD hit threshold (margin above threshold, higher = more increase) is -15.1%.
In the case of `CCc1nnc(NC(=O)c2c(C)nn(-c3ccccc3)c2Cl)s1`, the signal change vs control minus 3*SD hit threshold (margin above threshold, higher = more increase) was -14.1%.
As for `O=C(COc1ccc2c3c(c(=O)oc2c1)CCC3)N[C@@H](Cc1ccccc1)C(=O)O`, the signal change vs control minus 3*SD hit threshold (margin above threshold, higher = more increase) was -5.5%.
For `CCN(CC)CCCN1C(=O)c2oc3ccccc3c(=O)c2C1c1cccs1` (configuration not stated), the signal change vs control minus 3*SD hit threshold (margin above threshold, higher = more increase) is -15.9%.
Turning to `O=C(NC(=S)N(CCCCO)C1CCCCC1)c1sc2ccccc2c1Cl`, the signal change vs control minus 3*SD hit threshold (margin above threshold, higher = more increase) was -27.6%.
As to `COc1ccc(OC(=O)Cc2cccc3ccccc23)cc1`, the signal change vs control minus 3*SD hit threshold (margin above threshold, higher = more increase) was -30.2%.
`Oc1oc(-c2cccc3ccccc23)nc1/C=N/c1nccs1`: the signal change vs control minus 3*SD hit threshold (margin above threshold, higher = more increase) was -19.4%.
Take `CC(NC(=O)c1ccc(Br)cc1)c1ccc2c(c1)CCCC2` (configuration not stated): the signal change vs control minus 3*SD hit threshold (margin above threshold, higher = more increase) was 2.4% (active).
For the compound `C/C(=N\NC(N)=S)c1ccncc1`, the signal change vs control minus 3*SD hit threshold (margin above threshold, higher = more increase) is -26.5%.
Turning to `Cc1cc2[nH]c(=O)c(=O)[nH]c2cc1S(=O)(=O)N1CCN(c2cccc(C)c2C)CC1`, the signal change vs control minus 3*SD hit threshold (margin above threshold, higher = more increase) is -25%.
The figure for `Cc1nc(NCc2cccnc2)c2c3c(sc2n1)CC(C)CC3` (configuration not stated) is 5.6% (active); for `Cc1ccc(NC(=S)c2nc3ccccc3s2)cc1` it is -24.9%.
Take `Cc1cc(-c2csc3nc[nH]c(=S)c23)cc(C)c1C`: the signal change vs control minus 3*SD hit threshold (margin above threshold, higher = more increase) was -3.4%.
Take `Cc1cc(C)nc(SCc2nnc(SCC(=O)Nc3nc(-c4ccccc4)cs3)n2-c2ccccc2)n1`: the signal change vs control minus 3*SD hit threshold (margin above threshold, higher = more increase) was -32%.
Turning to `S=c1[nH]nc(Nc2ccc(Cl)cc2)s1`, the signal change vs control minus 3*SD hit threshold (margin above threshold, higher = more increase) is -36.9%.
Regarding `CCCn1c(=S)[nH]c2sc3c(c2c1=O)CCCC3`, the signal change vs control minus 3*SD hit threshold (margin above threshold, higher = more increase) was 32.1% (active).
On to `O=C(Cn1nc(-c2ccccc2)c2ccccc2c1=O)Nc1ccc(O)cc1`, for which the signal change vs control minus 3*SD hit threshold (margin above threshold, higher = more increase) is -37.1%.
